Records with an inconclusive call do not appear. Calls of active or inactive are those of the source. Calls follow the shape of the dose curve; as a rule, active = well fitted curve in the direction sought with a large enough effect; inconclusive = small, poorly fitted or top-dose-only effect, or another doubt; inactive = no such curve, though single readings can be large; an effect the other way counts as inactive or inconclusive.
Tests used:
[1] = BET inhibitor-based combinations targeting novel dependencies in MECOM-rearranged (r) AML: SET-2 cell line (AID 2202231); conditions: SET-2 AML cells viability, CellTiter-Glo luminescence, 48 h; viability: hits give low values, concentration not given here; also: nearly all actives have a fitted effect of over 35% in size;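 as to viability: plate controls were DMSO treated cells for no effect and wells without cells for full effect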
In short: (§1)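 Viability of cells (500 per well) is scored by luminescent CellTiter-Glo at 48 hr post-dosing. Eleven-point titrations are normalized to DMSO and empty controls and reduced to AUC values.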

[2] = BET inhibitor-based combinations targeting novel dependencies in MECOM-rearranged (r) AML: OCI-AML3 cell line (AID 2202232); conditions: Potency: OCI-AML3 viability; also: nearly all actives have a fitted effect of over 35% in size
In short: as §1

[3] = BET inhibitor-based combinations targeting novel dependencies in MECOM-rearranged (r) AML: HNT-34 cell line (AID 2202234); also: nearly all actives have a fitted effect of over 35% in size
In short: (§2)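 Using pin-tool transfer, drugs were added in 11 doses to cells (500/well), incubated 48 hr, and assessed with CellTiter-Glo. Z-AUC is a mean-centring transformation applied separately to each screened line.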

[4] = BET inhibitor-based combinations targeting novel dependencies in MECOM-rearranged (r) AML: UCSD-AML1 cell line (AID 2202235); also: nearly all actives have a fitted effect of over 40% in size
In short: as §2

[5] = BET inhibitor-based combinations targeting novel dependencies in MECOM-rearranged (r) AML: AML-191 cell line (AID 2202236; also: nearly all actives have a fitted effect of over 35% in size)
In short: as §1

[6] = BET inhibitor-based combinations targeting novel dependencies in MECOM-rearranged (r) AML: AML-194 cell line (AID 2202237; also: nearly all actives have a fitted effect of over 40% in size)
In short: as §1

[7] = BET inhibitor-based combinations targeting novel dependencies in MECOM-rearranged (r) AML: MV-4-11 cell line (AID 2202233); also: nearly all actives have a fitted effect of over 45% in size
In short: as §2
Potency is read from the fitted curve at half-maximal effect.

C/C(=C\c1csc(C)n1)[C@@H]1C[C@@H]2O[C@]2(C)CCC[C@H](C)[C@H](O)[C@@H](C)C(=O)C(C)(C)[C@@H](O)CC(=O)N1
active: Potency [1] 0.0525 µM | Potency [2] 0.0209 µM | Potency [3] 0.0148 µM | Potency [4] 0.0166 µM | Potency [5] 0.0235 µM | Potency [6] 0.0295 µM

C=CCN1C[C@H](C(=O)N(CCCN(C)C)C(=O)NCC)CC2c3cccc4[nH]cc(c34)C[C@H]21 (some centres not stated)
active: Potency [2] 10.5 µM
inactive: viability [1] 115% | Potency [3] | Potency [4] | Potency [5] | Potency [6]

O=C(Nc1cnn2ccc(N3CCC[C@@H]3c3cc(F)ccc3F)nc12)N1CC[C@H](O)C1
inactive: viability [1] 98.9% | Potency [2] | Potency [3] | Potency [4]

CN(C)CCN1C(=O)c2cccc3cc(NC(N)=O)cc(c23)C1=O
active: Potency [1] 18.6 µM | Potency [2] 13.2 µM | Potency [3] 8.33 µM | Potency [4] 5.9 µM | Potency [5] 9.34 µM | Potency [6] 9.34 µM

CCS(=O)(=O)N1CCC(C(C)n2c(C)c(C(=O)NCc3c(OC)cc(C)[nH]c3=O)c3ccccc32)CC1 (configuration not stated)
inactive: viability [1] 108% | Potency [2] | Potency [3] | Potency [4] | Potency [5] | Potency [6]

CC#CC(=O)N1CC[C@@H](n2c(=O)n(-c3ccc(Oc4ccccc4)cc3)c3c(N)ncnc32)C1
active: Potency [7] 10.5 µM
inactive: viability [1] 83.2% | Potency [2] | Potency [4] | Potency [6]

C[C@@H](Oc1ccc2[nH]nc(/C=C/c3cnn(CCO)c3)c2c1)c1c(Cl)cncc1Cl
active: Potency [1] 1.05 µM | Potency [2] 8.33 µM | Potency [7] 0.296 µM | Potency [4] 1.05 µM | Potency [6] 0.934 µM

COc1ccc(C(=O)N2CCN(c3ccc4c(c3)CCC(=O)N4)CC2)cc1OC
inactive: viability [1] 105% | Potency [2] | Potency [7] | Potency [5] | Potency [6]

CC(=O)Nc1cc(Oc2ccc3c(nc(Nc4ccc(F)cc4F)n3C)c2C)ccn1
active: Potency [1] 0.209 µM | Potency [2] 0.934 µM | Potency [3] 0.118 µM | Potency [4] 0.235 µM

CCC(=O)O[C@]1(C(=O)CO)CC[C@H]2[C@@H]3CCC4=CC(=O)CC[C@]4(C)[C@H]3CC[C@@]21C
inactive: viability [1] 101% | Potency [2] | Potency [7] | Potency [6]

O=C1CC[C@H](N2Cc3c(OCc4ccc(CN5CCOCC5)cc4)cccc3C2=O)C(=O)N1
inactive: viability [1] 102% | Potency [2] | Potency [3] | Potency [4] | Potency [5] | Potency [6]

CN(C)Cc1ccc(S(=O)(=O)n2ccc(/C=C/C(=O)NO)c2)cc1
active: Potency [1] 3.72 µM | Potency [2] 5.25 µM | Potency [7] 2.35 µM | Potency [5] 4.17 µM | Potency [6] 5.9 µM

O=C(C[C@@H]1C/C=C\CCC(=O)O[C@H](c2ccccc2)CNC1=O)NCc1ccc(Cl)cc1
inactive: viability [1] 117% | Potency [2] | Potency [7] | Potency [5] | Potency [6]
